# From the supplement of paper PMC11006884
# Of roughly 6,500 targets only a part is listed; those with a hit were picked by preference. About 2% of all pairs of compound and target were hits. Unmarked numbers belong to inactive results.
# Compound: COC(=O)C#Cc1ccccc1 [methyl 3-phenylpropiolate]
# Experiment: log2 ratio of iodoacetamide-alkyne labeling of the cysteine site, DMSO over compound (competition); higher = stronger covalent engagement of the cysteine by the compound, active = 1 or more
# Conditions: 500 µM; treatment time 1 h; system: HEK293T cell lysate
# Outline: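 HEK293T lysate (2 mg/mL) was treated with DMSO or electrophile (500 µM, 1 h, ambient temperature), then iodoacetamide alkyne (1 h), clicked to sCIP-TMT reagents, pooled, trypsin-digested overnight at 37 °C, streptavidin-enriched and acid-eluted. Peptides were run on Orbitrap Eclipse LC-MS/MS with FAIMS and quantified in FragPipe. The log2 competition ratio per cysteine is mean control-channel over mean compound-channel reporter intensity. Duplicate channels and three replicates were used, and cysteines quantified in only one replicate were excluded.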
# Chain of UniProt Q8TEX9 (Q8TEX9 whole entry, looked up): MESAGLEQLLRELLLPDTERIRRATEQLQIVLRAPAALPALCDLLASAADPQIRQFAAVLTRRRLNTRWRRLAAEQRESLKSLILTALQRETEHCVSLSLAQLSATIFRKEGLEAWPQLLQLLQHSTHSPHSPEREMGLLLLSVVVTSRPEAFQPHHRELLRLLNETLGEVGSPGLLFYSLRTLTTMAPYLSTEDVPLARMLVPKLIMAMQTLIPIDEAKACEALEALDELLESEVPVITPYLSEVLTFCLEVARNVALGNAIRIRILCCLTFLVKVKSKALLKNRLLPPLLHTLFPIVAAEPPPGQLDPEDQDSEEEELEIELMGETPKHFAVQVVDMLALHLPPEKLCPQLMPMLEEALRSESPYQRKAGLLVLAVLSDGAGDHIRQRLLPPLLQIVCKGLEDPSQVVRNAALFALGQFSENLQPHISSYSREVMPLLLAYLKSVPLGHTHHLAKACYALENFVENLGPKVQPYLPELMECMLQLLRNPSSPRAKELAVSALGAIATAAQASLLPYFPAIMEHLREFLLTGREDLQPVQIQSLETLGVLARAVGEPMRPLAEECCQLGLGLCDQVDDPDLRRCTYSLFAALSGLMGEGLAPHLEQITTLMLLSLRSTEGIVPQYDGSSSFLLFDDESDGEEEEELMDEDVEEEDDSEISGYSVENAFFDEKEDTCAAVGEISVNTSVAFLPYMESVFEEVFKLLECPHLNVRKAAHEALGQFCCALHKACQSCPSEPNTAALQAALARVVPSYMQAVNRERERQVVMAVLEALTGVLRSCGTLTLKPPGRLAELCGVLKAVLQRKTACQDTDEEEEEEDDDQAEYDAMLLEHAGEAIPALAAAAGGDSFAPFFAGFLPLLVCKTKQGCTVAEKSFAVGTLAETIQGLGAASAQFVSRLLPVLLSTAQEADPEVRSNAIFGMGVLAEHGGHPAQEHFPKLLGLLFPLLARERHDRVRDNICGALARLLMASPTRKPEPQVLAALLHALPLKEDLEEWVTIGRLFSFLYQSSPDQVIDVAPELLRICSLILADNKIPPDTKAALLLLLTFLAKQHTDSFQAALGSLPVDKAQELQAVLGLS
# Chain of UniProt Q6UB35 (Q6UB35 whole entry, looked up): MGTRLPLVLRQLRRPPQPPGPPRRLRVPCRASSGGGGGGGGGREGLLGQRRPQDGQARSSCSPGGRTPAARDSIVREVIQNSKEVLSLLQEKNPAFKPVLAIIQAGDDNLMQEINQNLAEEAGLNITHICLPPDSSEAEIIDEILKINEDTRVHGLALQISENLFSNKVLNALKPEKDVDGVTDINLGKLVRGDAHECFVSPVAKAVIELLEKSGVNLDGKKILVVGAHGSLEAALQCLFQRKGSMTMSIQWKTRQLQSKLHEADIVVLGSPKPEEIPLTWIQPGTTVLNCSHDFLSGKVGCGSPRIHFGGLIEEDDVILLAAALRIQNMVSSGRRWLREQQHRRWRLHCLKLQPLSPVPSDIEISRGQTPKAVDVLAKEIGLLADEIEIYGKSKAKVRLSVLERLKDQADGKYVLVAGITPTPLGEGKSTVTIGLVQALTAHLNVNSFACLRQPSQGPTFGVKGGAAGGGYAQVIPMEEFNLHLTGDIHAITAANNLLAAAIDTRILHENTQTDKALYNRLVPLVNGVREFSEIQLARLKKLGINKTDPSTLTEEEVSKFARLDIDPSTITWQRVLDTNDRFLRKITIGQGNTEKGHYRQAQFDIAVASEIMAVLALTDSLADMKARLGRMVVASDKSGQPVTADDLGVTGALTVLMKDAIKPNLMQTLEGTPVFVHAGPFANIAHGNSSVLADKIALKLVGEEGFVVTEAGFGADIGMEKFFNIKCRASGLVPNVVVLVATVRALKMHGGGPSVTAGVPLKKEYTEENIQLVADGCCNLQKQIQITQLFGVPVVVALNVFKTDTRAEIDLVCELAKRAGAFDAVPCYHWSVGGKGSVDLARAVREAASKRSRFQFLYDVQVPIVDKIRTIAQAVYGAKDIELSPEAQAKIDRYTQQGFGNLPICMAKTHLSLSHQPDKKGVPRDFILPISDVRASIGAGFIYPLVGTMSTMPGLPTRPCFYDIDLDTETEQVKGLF
# Chain of UniProt Q96C36 (Q96C36 whole entry, looked up): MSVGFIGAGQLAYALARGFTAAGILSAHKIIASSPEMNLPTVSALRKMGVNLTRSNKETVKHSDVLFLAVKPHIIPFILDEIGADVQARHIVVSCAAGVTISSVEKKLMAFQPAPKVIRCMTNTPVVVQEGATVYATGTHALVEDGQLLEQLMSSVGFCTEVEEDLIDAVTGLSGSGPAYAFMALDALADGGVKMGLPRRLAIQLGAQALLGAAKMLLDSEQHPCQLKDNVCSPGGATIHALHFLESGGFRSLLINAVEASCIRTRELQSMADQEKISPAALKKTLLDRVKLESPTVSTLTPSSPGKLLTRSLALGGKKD
# Chain of UniProt Q99497 (Q99497 whole entry, looked up): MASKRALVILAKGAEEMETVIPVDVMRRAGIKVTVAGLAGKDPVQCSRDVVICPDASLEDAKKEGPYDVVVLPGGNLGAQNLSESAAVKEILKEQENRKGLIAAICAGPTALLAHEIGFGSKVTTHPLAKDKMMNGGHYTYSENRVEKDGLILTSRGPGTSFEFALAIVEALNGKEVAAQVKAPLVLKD
# Chain of UniProt Q6ZU80 (Q6ZU80 whole entry): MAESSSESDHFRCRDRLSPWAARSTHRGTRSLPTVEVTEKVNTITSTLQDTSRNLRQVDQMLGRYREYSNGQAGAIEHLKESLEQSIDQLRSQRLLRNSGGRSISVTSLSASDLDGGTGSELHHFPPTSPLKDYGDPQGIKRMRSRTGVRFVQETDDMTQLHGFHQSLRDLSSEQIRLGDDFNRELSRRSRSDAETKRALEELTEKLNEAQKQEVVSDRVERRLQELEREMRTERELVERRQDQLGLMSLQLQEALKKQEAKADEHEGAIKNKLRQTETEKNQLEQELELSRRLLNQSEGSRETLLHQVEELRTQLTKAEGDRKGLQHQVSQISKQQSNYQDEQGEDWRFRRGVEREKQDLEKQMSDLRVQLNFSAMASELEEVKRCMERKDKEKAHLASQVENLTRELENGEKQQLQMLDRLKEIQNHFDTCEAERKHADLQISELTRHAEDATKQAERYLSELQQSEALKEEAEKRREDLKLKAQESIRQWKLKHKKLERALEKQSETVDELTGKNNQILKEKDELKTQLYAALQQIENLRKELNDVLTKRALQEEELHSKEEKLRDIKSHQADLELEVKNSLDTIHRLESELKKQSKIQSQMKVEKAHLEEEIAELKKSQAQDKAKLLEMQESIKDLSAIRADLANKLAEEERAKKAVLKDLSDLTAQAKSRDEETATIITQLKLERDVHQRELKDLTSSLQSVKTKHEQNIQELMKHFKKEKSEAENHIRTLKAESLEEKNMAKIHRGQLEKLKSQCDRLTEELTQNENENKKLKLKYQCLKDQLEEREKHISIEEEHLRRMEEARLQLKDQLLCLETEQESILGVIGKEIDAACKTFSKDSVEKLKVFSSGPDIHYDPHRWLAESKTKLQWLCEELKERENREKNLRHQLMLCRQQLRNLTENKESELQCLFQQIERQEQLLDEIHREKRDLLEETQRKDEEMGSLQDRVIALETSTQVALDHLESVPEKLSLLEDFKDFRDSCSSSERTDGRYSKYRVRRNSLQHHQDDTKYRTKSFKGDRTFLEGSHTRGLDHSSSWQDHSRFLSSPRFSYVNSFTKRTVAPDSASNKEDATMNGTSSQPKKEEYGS
# Chain of UniProt Q8NEZ3 (Q8NEZ3 whole entry): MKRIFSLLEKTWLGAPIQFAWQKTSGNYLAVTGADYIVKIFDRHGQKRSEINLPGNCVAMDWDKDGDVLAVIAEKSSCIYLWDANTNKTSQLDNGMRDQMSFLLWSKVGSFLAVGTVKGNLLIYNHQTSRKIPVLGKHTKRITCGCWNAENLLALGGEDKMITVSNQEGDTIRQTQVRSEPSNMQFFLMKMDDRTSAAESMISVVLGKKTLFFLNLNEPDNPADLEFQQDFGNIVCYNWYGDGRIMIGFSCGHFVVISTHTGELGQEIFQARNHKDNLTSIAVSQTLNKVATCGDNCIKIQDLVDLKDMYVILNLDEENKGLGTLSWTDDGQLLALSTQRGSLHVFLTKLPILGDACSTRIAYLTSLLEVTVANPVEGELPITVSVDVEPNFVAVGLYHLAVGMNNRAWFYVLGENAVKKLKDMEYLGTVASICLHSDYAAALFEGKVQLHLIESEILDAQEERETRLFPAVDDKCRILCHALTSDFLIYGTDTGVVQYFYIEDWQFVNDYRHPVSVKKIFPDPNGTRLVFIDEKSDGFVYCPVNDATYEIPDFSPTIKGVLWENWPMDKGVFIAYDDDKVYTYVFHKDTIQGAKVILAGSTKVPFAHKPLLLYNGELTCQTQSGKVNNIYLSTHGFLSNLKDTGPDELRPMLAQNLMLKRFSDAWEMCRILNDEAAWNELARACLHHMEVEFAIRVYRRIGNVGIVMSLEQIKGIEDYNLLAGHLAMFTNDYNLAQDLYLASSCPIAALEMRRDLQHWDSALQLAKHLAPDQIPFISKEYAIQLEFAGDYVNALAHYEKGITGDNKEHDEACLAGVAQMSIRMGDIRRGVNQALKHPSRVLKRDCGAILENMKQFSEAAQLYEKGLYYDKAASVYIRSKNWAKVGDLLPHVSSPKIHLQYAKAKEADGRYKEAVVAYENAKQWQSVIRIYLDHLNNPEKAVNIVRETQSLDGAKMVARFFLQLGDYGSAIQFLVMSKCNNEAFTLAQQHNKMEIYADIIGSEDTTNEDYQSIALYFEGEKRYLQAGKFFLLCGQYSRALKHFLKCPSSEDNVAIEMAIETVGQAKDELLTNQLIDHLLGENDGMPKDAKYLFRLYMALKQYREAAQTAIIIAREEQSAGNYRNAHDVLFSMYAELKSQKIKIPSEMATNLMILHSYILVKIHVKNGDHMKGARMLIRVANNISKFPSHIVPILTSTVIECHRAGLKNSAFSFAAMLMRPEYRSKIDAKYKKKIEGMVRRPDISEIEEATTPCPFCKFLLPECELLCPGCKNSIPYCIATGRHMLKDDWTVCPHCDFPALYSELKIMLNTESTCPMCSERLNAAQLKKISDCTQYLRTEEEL
row,Target,log2 ratio of iodoacetamide-alkyne labeling
1,UniProt Q8N1G2_C794,0.107
2,UniProt Q5VSL9_C418,1.22 (active)
3,NUP205 C877 (UniProt Q92621),0.102
4,VPS8 C1371 (UniProt Q8N3P4),0.234
5,WDR19 C1332 (UniProt Q8NEZ3),0.441
6,GINS3 C188 (UniProt Q9BRX5),0.255
7,PYCR2 C262 (UniProt Q96C36),0.538
8,AKT1S1 C61 (UniProt Q96B36),0.266
9,CYFIP1 C98 (UniProt Q7L576),1.78 (active)
10,GTF3C2 C608 (UniProt Q8WUA4),0.147
11,CCT7 C29 (UniProt Q99832),1.51 (active)
12,IPO4 C350 (UniProt Q8TEX9),0.564
13,MMS19 C549 (UniProt Q96T76),1.36 (active)
14,WDFY1 C287 (UniProt Q8IWB7),0.127
15,THOC6 C314 (UniProt Q86W42),0.0566
16,ZNF318 C1559 (UniProt Q5VUA4),0.605
17,CNN2 C175 (UniProt Q99439),1.04 (active)
18,TMCO6 C57 (UniProt Q96DC7),0.394

row,Target,log2 ratio of iodoacetamide-alkyne labeling
1,TBRG4 C335 (UniProt Q969Z0),0.436
2,DPF1 C149 (UniProt Q92782),0.289
3,ACO2 C385 (UniProt Q99798),1.66 (active)
4,THOC2 C743 (UniProt Q8NI27),0.442
5,CAND1 C275 (UniProt Q86VP6),-0.226
6,TMEM192 C266 (UniProt Q8IY95),0.418
7,CEP128 C915 (UniProt Q6ZU80),0.335
8,TET2 C332 (UniProt Q6N021),0.594
9,UniProt Q8WVB3_C244,0.59
10,PIK3R4 C899 (UniProt Q99570),0.087
11,CCT7 C310 (UniProt Q99832),0.193
12,UniProt Q8IX01_C656,2.27 (active)
13,PARK7 C53 (UniProt Q99497),-0.0888
14,MTHFD1L C778 (UniProt Q6UB35),1.1 (active)
15,CAND1 C1153 (UniProt Q86VP6),0.443
16,UniProt Q7Z5K2_C251,0.11
17,LPP C468 (UniProt Q93052),0.118
